Experimental data published in PubChem BioAssay AID1159580 (chemical genetic matrix, 2015).
Values joined by “and” are separate entries in the source; they are usually repeats but may differ in a detail not shown here. Identical values can stand only once. Screen size: about 5,500 compounds; about 2,000 (36%) were called active. Another 18% or so got no clear call; they are omitted. No stated cut-off is given here; in the data, active means normalized growth mostly below about 0.91 (no sharp cut-off); inconclusive means no clear call, values can overlap the other calls; inactive means mostly above about 0.92. This is one part of the list.

Assay: chemical genetic growth profiling, strain panel (AID 1159580);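 further: tested at 20 µM; growth read once vehicle control cultures reached saturation at 30 °C; 1 = growth at the plate median or of vehicle wells; lower values mean less growth of the strain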
Settings: S. cerevisiae deletion strains, growth OD

Measured: normalized growth

COc1cc2c(cc1OC)Cc1cc(OC)c(OC)cc1Cc1cc(OC)c(OC)cc1C2
inactive: locus YAL021C, strain ccr4, hits give low values 1.03 | locus YAL026C, strain drs2, hits give low values 1.04 | locus YAL030W, strain snc1, hits give low values 1.03 | locus YBL061C, strain skt5, hits give low values 1.03 | locus YBR009C, strain hhf1, hits give low values 1.03 | locus YBR021W, strain FUR4, hits give low values 1.02 | locus YBR023C, strain chs3, hits give low values 1.03 | locus YBR171W, strain sec66, hits give low values 1.05 | locus YBR229C, strain ROT2, hits give low values 1.02 | locus YBR231C, strain swc5, hits give low values 1.04 | locus YBR279W, strain paf1, hits give low values 1.02 | locus YCL011C, strain gbp2, hits give low values 1.04 | locus YCL016C, strain dcc1, hits give low values 1.03 | locus YCL029C, strain bik1, hits give low values 1.02 | locus YCL061C, strain MRC1, hits give low values 1.02 | locus YCL069W, strain vba3, hits give low values 1.02 | locus YCR088W, strain abp1, hits give low values 1.02 | locus YDL005C, strain med2, hits give low values 1.03 | locus YDL035C, strain GPR1, hits give low values 1.01 | locus YDL040C, strain nat1, hits give low values 1.05 | locus YDL074C, strain BRE1, hits give low values 1.03 | locus YDL101C, strain DUN1, hits give low values 1.02 | locus YDL134C, strain PPH21, hits give low values 1.02 | locus YDL185W, strain tfp1, hits give low values 1.02 | locus YDL192W, strain arf1, hits give low values 1.05 | locus YDR001C, strain nth1, hits give low values 1.02 | locus YDR069C, strain doa4, hits give low values 1.04 | locus YDR101C, strain arx1, hits give low values 1.07 | locus YDR137W, strain rgp1, hits give low values 1.08 | locus YDR150W, strain NUM1, hits give low values 0.978 | locus YDR159W, strain sac3, hits give low values 1.05 | locus YDR162C, strain NBP2, hits give low values 1.03 | locus YDR195W, strain ref2 1.01 | locus YDR297W, strain sur2, hits give low values 1.03 | locus YDR318W, strain mcm21, hits give low values 1.02 | locus YDR334W, strain swr1, hits give low values 1.02 | locus YDR335W, strain msn5, hits give low values 1.03 | locus YDR388W, hits give low values 1.03 | locus YDR392W, strain spt3, hits give low values 0.993 | locus YDR502C, strain sam2, hits give low values 1.03 | locus YEL003W, strain gim4, hits give low values 1.04 | locus YEL037C, strain rad23, hits give low values 1.02 | locus YEL061C, strain CIN8 (second series), hits give low values 1.03 | locus YEL061C, strain CIN8, hits give low values 1.01 | locus YER015W, strain faa2, hits give low values 1.03 | locus YER016W, strain bim1, hits give low values 1.02 | locus YER110C, hits give low values 1.03 | locus YER111C, strain swi4, hits give low values 1.03 | locus YER155C, strain BEM2 (second series), hits give low values 1.03 | locus YER155C, strain BEM2, hits give low values 1.01 | locus YER167W, strain BCK2, hits give low values 1.01 | locus YFR010W, strain ubp6, hits give low values 1.05 | locus YGL078C, strain dbp3, hits give low values 1.03 | locus YGL086W, strain mad1, hits give low values 0.979 | locus YGL167C, strain pmr1, hits give low values 1.04 | locus YGL173C, strain kem1, hits give low values 1.04 | locus YGL227W, strain vid30, hits give low values 1.04 | locus YGL240W, strain doc1, hits give low values 1.03 | locus YGL248W, strain PDE1, hits give low values 1.02 | locus YGL253W, strain hxk2, hits give low values 1.02 | locus YGR078C, strain PAC10, hits give low values 1.02 | locus YGR135W, strain pre9, hits give low values 1.06 | locus YGR252W, strain gcn5, hits give low values 1.05 | locus YHR013C, strain ard1, hits give low values 1.05 | locus YHR027C, strain rpn1, hits give low values 1.04 | locus YHR030C, strain SLT2, hits give low values 1.01 and 1.02 | locus YHR079C, strain IRE1 (second series), hits give low values 1.02 | locus YHR079C, strain IRE1, hits give low values 1.06 | locus YHR094C, strain hxt1, hits give low values 1.03 | locus YHR129C, strain ARP1, hits give low values 1.01 | locus YHR142W, strain chs7, hits give low values 1.03 | locus YHR200W, strain rpn10, hits give low values 1.03 | locus YIL066C, strain RNR3, hits give low values 1.01 | locus YIL073C, strain SPO22, hits give low values 1.04 | locus YIL125W, strain kgd1, hits give low values 1.04 | locus YIR030C, strain dcg1, hits give low values 1.02 | locus YJL092W, strain hpr5, hits give low values 1.03 | locus YJL095W, strain BCK1 (second series), hits give low values 1.02 | locus YJL095W, strain BCK1, hits give low values 1.02 and 1.03 | locus YJL115W, strain asf1, hits give low values 1.04 | locus YJL129C, strain trk1, hits give low values 1.05 | locus YJL134W, strain LCB3, hits give low values 0.998 | locus YJL154C, strain vps35, hits give low values 1.01 | locus YJL164C, strain tpk1, hits give low values 1 | locus YJL166W, strain qcr8, hits give low values 1.03 | locus YJL168C, strain set2, hits give low values 1.03 | locus YJL187C, strain SWE1 (second series), hits give low values 1.03 | locus YJL187C, strain SWE1, hits give low values 1.03 | locus YJR043C, strain POL32, hits give low values 1
